Here are results for 40 molecules from PubChem BioAssay.

Unmarked numbers belong to inactive results. No rule for the calls is given here.

Chain of Pantothenate synthetase (Mycobacterium tuberculosis (strain ATCC 25618 / H37Rv)) (P9WIL5 whole entry, looked up): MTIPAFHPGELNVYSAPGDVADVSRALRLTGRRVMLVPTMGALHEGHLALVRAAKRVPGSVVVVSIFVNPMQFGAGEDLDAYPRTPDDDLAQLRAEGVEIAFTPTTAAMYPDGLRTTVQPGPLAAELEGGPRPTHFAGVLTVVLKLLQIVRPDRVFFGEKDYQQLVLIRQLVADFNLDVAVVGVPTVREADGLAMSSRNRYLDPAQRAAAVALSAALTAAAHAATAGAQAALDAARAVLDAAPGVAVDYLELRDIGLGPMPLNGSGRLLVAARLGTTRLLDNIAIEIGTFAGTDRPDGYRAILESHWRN

This assay has as its target Pantothenate synthetase (Mycobacterium tuberculosis (strain ATCC 25618 / H37Rv)) (UniProt P9WIL5). Description: Recombinant Mtb pantothenate synthetase (PanC) inhibitors, coupled enzyme, confirmatory (AID 375).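 Also: 0% = full reaction with vehicle and 100% = no enzyme background.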 Conditions: coupled enzyme assay; at 10 µM, stronger effect = higher value.
One may read the inhibition as the share of the control response that was lost under treatment. As to `COc1ccc(OC)c(NS(=O)(=O)Cc2ccccc2)c1`, the inhibition was 0%.

In the case of `Cc1cc(NC(=O)CSc2nc(C3CC3)nc3sc4c(c23)CCC(C)C4)no1` (stereo not given), the inhibition is 6%.

`CCOC(=O)N1CCN(C(=O)Nc2ccc(Cl)cc2)CC1`: the inhibition was 0%.

In the case of `CN1CCC(=C2c3ccccc3CC(=O)c3sccc32)CC1`, the inhibition is 2%.

Take `O=C(CCn1c(=O)oc2ccccc21)NCc1ccco1`: the inhibition was 1%.

Consider `COc1ccc2[nH]c(=O)c(CN(Cc3cccs3)Cc3nnnn3C(C)(C)C)cc2c1`, for which the inhibition is 0%.

For `CCOc1ccc2nc(SCc3ccc(C(=O)OC)o3)[nH]c2c1`, the inhibition is 0%.

For the molecule `CCN(c1cccc(C(F)(F)F)c1)S(=O)(=O)c1ccc2c(c1)CCN2C(=O)C1CC1`, the inhibition was 3%.

For the molecule `O=C1C(C=NCCCn2ccnc2)=C(O)c2ccccc21`, the inhibition was 8%.

Regarding `Cc1onc(-c2c(Cl)cccc2Cl)c1C(=O)N1CCc2ccccc21`, the inhibition is 0%.

Take `CC(C)CCNc1cc(=O)n(C)c(=O)n1C`: the inhibition was 0%.

`Cc1cccc(COc2ccc(/C(O)=C3\C(=O)C(=O)N(CCN(C)C)C3c3ccncc3)cc2)c1` (stereo not given): the inhibition was 13%.

With `COC(=O)c1ccc(NC(=O)C(C)N2C(=O)c3ccccc3C2=O)cc1` (stereo not given), the inhibition was 8%.

Regarding `O=C1C2C3C=CC(C3)C2C(=O)N1c1cccc(N2C(=O)C3C4C=CC(C4)C3C2=O)n1` (stereo not given), the inhibition was 0%.

As for `Cc1cc(C)nc(N(C#N)CC(=O)N2CCC(C(N)=O)CC2)n1`, the inhibition was 1%.

With `CN(Cc1ccco1)C(=O)Cn1c(=O)oc2cc(S(=O)(=O)NCc3ccccc3)ccc21`, the inhibition was 0%.

For `CCOc1cccc(C(=O)N(Cc2ccco2)C2CCS(=O)(=O)C2)c1` (stereo not given), the inhibition was 6%.

As to `CCOC(=O)N(C)c1ccc(C(O)(C(F)(F)F)C(F)(F)F)cc1`, the inhibition was 0%.

For the molecule `Cc1cccc(-n2c(O)c(C=Nc3ccccc3N)c(=O)[nH]c2=O)c1`, the inhibition is 0%.

On to `COc1ccc(C2C(C(=O)N3CCCC3)c3cc(OC)c(OC)cc3C(=O)N2C)cc1` (stereo not given), for which the inhibition is 0%.

With `CCOc1ccc(S(=O)(=O)Nc2cccc(Cl)c2)cc1`, the inhibition was 1%.

For `CN1CC=C2C(C#N)=C(N)C(C#N)(C#N)[C@H](c3cccc(Cl)c3)C2C1` (stereo not given in full), the inhibition is 0%.

On to `Cc1noc(/C=C/N(C)C)c1S(=O)(=O)N1CCCC(C(=O)NCCC2=CCCCC2)C1` (stereo not given), for which the inhibition is 0%.

Consider `CC(=O)NCc1ccc(C(=O)CSc2nnc(-c3ccncc3)n2Cc2ccccc2)o1`, for which the inhibition is 16%.

As for `CN(C)C(=O)N1CCC(C(=O)NC2CCCCCCC2)CC1`, the inhibition was 0%.

With `COc1ccc(OC)c(NC(=O)C2C3CC4OC(=O)C2C4C3)c1` (stereo not given), the inhibition is 0%.

For `Cc1cc(C)n2nc(S(=O)(=O)N(C)c3ccccc3)nc2n1`, the inhibition is 0%.

Take `Cn1cccc1C1NC(=O)c2c(sc3c2CCC(C(C)(C)C)C3)N1` (stereo not given): the inhibition was 3%.

`COC(=O)Nc1ccc(C)cc1NC(=O)OC`: the inhibition is 2%.

Consider `O=S(=O)(c1cccc(S(=O)(=O)N2CCC(N3CCCCC3)CC2)c1)N1CCOCC1`, for which the inhibition is 0%.

Consider `Cc1[nH]nc2c1C1(C(=O)N(Cc3ccc(Cl)cc3)c3ccccc31)C(C#N)=C(N)O2` (stereo not given), for which the inhibition is 0%.

On to `O=C1CCCC2=C1C(c1cccs1)n1nc(SCc3ccccc3F)nc1N2` (stereo not given), for which the inhibition was 0%.

Regarding `CC1CCC2C(C1)c1sc(=O)[nH]c1SC2(C)C` (stereo not given), the inhibition was 2%.

For `CC(C)COc1ccc(-c2nnn(CC(=O)N3CCCC3)n2)cc1`, the inhibition is 0%.

Turning to `Cc1ccccc1OCc1nnc2n1CC(C)S2` (stereo not given), the inhibition was 0%.

Take `COc1cc(C(=O)Nc2cccc(-c3nc4cc(C)ccc4o3)c2)cc(OC)c1OC`: the inhibition is 3%.

Regarding `CCCCc1noc2c1/C(=N\O)CC(c1ccccc1)C2` (stereo not given), the inhibition is 3%.

As for `Cc1cc(C)cc(NC(=O)C2CCCN(c3nccc(C)n3)C2)c1` (stereo not given), the inhibition is 0%.

Regarding `CCOP(=O)(c1ccc(N(C)C)cc1)C(O)c1ccccc1OC` (stereo not given), the inhibition is 5%.

Take `O=C(Nc1cccc(NC(=O)c2ccco2)c1)c1ccc2c(c1)OCO2`: the inhibition is 0%.
